Each structure is given as a SMILES string. Among all 68,000 compounds or so, about 2,700 (4%) showed an effect of 50% or more. The entries come from a sample that favours strong results as a whole.

The experiment relates to Plasmodium berghei. The experiment is described as follows: Screen against P. berghei liver stage (PbLuc), transformed with Luciferase, at 2uM. The class given is functional, HepG2. Particulars: tested at 2 uM.
Regarding `CCOc1ccc(N(CC(=O)c2ccccc2)C2=NCCCCC2)cc1`, the INHIBITION is on record as 20.74%.
The figure for `O=S(=O)(Cc1ccccc1)c1nnc(N2CCCC2)s1` is 44.37%.
The figure for `Cc1ccc(Cl)cc1NC(=O)Cn1cc(C(=O)O)ccc1=O` is 22.4%; for `CC(C)n1cc(N2CC(C(=O)N3CCCC3)CC2=O)cn1` (stereo not drawn) it is -69.99%; for `COc1c[nH]c(C(=O)Nc2nc(C)cs2)cc1=O` it is 79.68%.
The result for `Cc1ccc(O)c(CNCC2CCCN2c2cccnn2)n1` (stereo not drawn) reads 24.88%; that for `CC1CCN(CCNC(=O)c2cncnc2C(C)C)CC1`, 25.35%.
In the case of `O=C(C1COc2ccccc2C1)N(CCO)Cc1ccccc1` (stereo not drawn), the INHIBITION amounted to -49.31%.
As to `CC(C)N1CCC(c2nc3ccc(-c4ccnn4C)cn3n2)CC1`, the INHIBITION was 51.94%.
The result for `CC(C)(O)CN1CCN(C(=O)c2sccc2C#N)CC1` reads -29.69%; that for `Cc1occc1CNC(=O)C1(C)CCCN1C(=O)c1ccccc1` (stereo not drawn), 22.34%.
For `CC(=O)N1CCN(c2ccc3ccc(C(=O)NC4CCCC4)cn23)CC1`, the INHIBITION was -7.41%.
The figure for `CC(=O)N[C@@H]1CN(C(=O)c2cc(C)oc2C)C[C@H]1c1ccc(C)o1` is -29.82%.
The figure for `N#CCCN(CCC#N)C(=O)CN(C1CC1)C1CCc2ccccc21` (stereo not drawn) is 12.84%; for `COCC(=O)N1C[C@H]2CNC[C@@]2(C(=O)NCc2c(C)noc2C)C1` it is 1.8%.
The figure for `CCOCCN1CCCC1CS(N)(=O)=O` (stereo not drawn) is -7.76%; for `CCOCCN1CCN(CC(O)c2cc(Cl)ccc2Cl)CC1` (stereo not drawn) it is 50.61%; for `Cc1nc2cc(C(=O)N3C[C@@H](NS(C)(=O)=O)[C@H](C(C)C)C3)ccc2[nH]1` it is -1.71%.
Take `COCCNc1ncc(-c2cccc(OC)c2)c(-c2nccn2C)n1`: the INHIBITION amounted to 54.87%.
The result for `Cc1nnc(CN(Cc2cccc(Cl)c2)C(C)C)o1` reads 41.05%; that for `c1csc(COC[C@H]2CCC[C@]23CN(Cc2ccoc2)CCO3)n1`, 36.29%.
The result for `CCS(=O)(=O)N1CCC2(CC1)CN(C(=O)N(C)C)Cc1ccccc12` reads 6.79%; that for `CCS(=O)(=O)NCc1nc(C)cc(N2CCCC2)n1`, 53.61%; that for `COc1cc(Oc2ncccc2C(F)(F)F)ccc1CN1CCCC1`, 66.12%.
The figure for `Cn1nnc2c1C(COCC1CC1)CN(C(=O)C1=CCCC1)C2` (stereo not drawn) is 22.68%; for `Cc1cccc(CSc2nnc(C)n2CC(N)=O)c1` it is 20.41%.
Consider `Cc1ccc(C(=O)N2CCOCC2)cc1NCc1ccsc1`, for which the INHIBITION is listed as 21.24%.
The result for `C1CCC(c2nnc3sc(C4CCOC4)nn23)C1` (stereo not drawn) reads 4.12%; that for `O=C(COc1coc(CN2CCOCC2)cc1=O)Nc1ccccc1F`, 64.35%.
The figure for `Cc1cc(CN2C[C@@H]3CN(C(=O)c4ccsc4)CCO[C@@H]3C2)no1` is -89.19%; for `Cc1ncn(-c2cc(N3CCN(S(C)(=O)=O)CC3)ncn2)c1C` it is 43.28%; for `CN1CCOC[C@H]1c1nc(-c2ccncc2)c[nH]1` it is 28.45%.
As for `Cc1cncc(C(=O)N2CC[C@@]3(C[C@H](NS(C)(=O)=O)CCO3)C2)c1`, the INHIBITION is given as 17.83%.
The figure for `CN1CCN(CC(NCc2ccc(F)cc2)c2ccccc2)CC1` (stereo not drawn) is 58.29%; for `CCOc1ccc(NC2CCN(C3CC3)C2=O)cn1` (stereo not drawn) it is -13.8%.
For the molecule `CCn1ccnc1CN1CCCN(C(=O)c2cc[nH]n2)CC1`, the INHIBITION was 0.74%.
The result for `CC(CCc1ccco1)NC(=O)Nc1cc(C(F)(F)F)c[nH]c1=O` (stereo not drawn) reads 57.95%; that for `O=C(c1cc2cc(I)ccc2[nH]1)N1CCC(Nc2cccnn2)CC1`, 39.72%; that for `CC(C)C(O)CNC(=O)Nc1cccc(-c2nccs2)c1` (stereo not drawn), -2.23%.
The figure for `Cc1cc(C(=O)N2CCCCC2c2nc3cc(F)ccc3[nH]2)no1` (stereo not drawn) is 33.92%.
The figure for `C[C@@H]1CN(Cc2nc(C(N)=O)no2)CC[C@@]1(O)C1CCOCC1` is 26.14%; for `COc1ccsc1C(=O)NC1CCN(c2cccc(F)c2)CC1` it is -11.07%; for `CN(CC(=O)Nc1ccc(Br)cn1)C(=O)C(C)(C)C` it is 8.42%.
For `CN(C)c1ccc(C(=O)N2CCCN(Cc3cscn3)CC2)nn1`, the INHIBITION came to -11.33%.
The figure for `CCCS(=O)(=O)N1CCN(c2ccc3nnc(CC)n3n2)CC1` is 8.76%.
The result for `O=C(NCCCn1cccn1)N1CCCC1c1ccsc1` (stereo not drawn) reads 16.21%; that for `COCCNC(=O)C1CN(Cc2ccncc2)Cc2ccnn2C1` (stereo not drawn), -15.71%; that for `CSc1ccc(C)c(C(=O)N2CCCC(n3cncn3)C2)c1` (stereo not drawn), -1.88%.
The result for `Cc1cc(S(=O)(=O)N2CCC(N3CCC(O)C3)CC2)c(Cl)cc1Cl` (stereo not drawn) reads 55.73%; that for `CC(C)c1n[nH]c(C(=O)Nc2ccncc2)c1Br`, 29.37%.
For `CCn1cc(-c2cc(-c3cc(CN(C)C)cs3)nc(N)c2C#N)c(C)n1`, the INHIBITION was 42.48%.
The result for `CCN(C(=O)NCc1cccnc1N(C)C)C(C)c1cccnc1` (stereo not drawn) reads 57.75%; that for `Fc1ccc(-c2c[nH]c([C@@H]3COCCN3)n2)cc1`, 32.59%.

The values are drawn from ChEMBL document CHEMBL4513216, “Probing the Open Global Health Chemical Diversity Library for Multistage-Active Starting Points for Next-Generation Antimalarials” (ACS Infect Dis, 2020).
